# Reference: PubChem BioAssay
# Calls of active or inactive are those of the source. Unless noted, the rule behind the calls is not given here.
# Columns and labels:
# [1] = resazurin metabolic signal in HepG2 cells – cell-based, resazurin fluorescence, 24 h, PK04 Diversity Set, profiling panel (AID 1172); conditions: HepG2 viability, higher = more signal; note: test concentration not given here
# [2] = budding yeast growth changes without added modifier – OD600, strain BY4716, 24 h, basal condition, primary screen (AID 1173); conditions: S. cerevisiae BY4716 growth, OD600, 24 h; higher = more signal, called active from +8 up or from −8 down
# [3] = viability profiling in MM1S myeloma cells – cell-based, resazurin fluorescence, basal, 24 h, PK04 Diversity Set, profiling panel (AID 1174); conditions: higher = more signal, called active from +8 up or from −8 down;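 note: MM1S multiple myeloma cell line; test concentration not given here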
# [4] = biological target: Dihydroorotate dehydrogenase (quinone), mitochondrial (Plasmodium falciparum (isolate 3D7)) (UniProt Q08210); assay: inhibition of P. falciparum DHODH – biochemical, C-terminal His tag, absorbance 600 nm, primary screen (AID 1175); conditions: PfDHODH enzyme, DCIP absorbance 600 nm; higher = more signal, called active from +8 up or from −8 down;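 note: recombinant parasite enzyme with a five histidine tag at its C terminus; test concentration not given here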
# Sequence of Dihydroorotate dehydrogenase (quinone), mitochondrial (Plasmodium falciparum (isolate 3D7)) (Q08210 whole entry, looked up): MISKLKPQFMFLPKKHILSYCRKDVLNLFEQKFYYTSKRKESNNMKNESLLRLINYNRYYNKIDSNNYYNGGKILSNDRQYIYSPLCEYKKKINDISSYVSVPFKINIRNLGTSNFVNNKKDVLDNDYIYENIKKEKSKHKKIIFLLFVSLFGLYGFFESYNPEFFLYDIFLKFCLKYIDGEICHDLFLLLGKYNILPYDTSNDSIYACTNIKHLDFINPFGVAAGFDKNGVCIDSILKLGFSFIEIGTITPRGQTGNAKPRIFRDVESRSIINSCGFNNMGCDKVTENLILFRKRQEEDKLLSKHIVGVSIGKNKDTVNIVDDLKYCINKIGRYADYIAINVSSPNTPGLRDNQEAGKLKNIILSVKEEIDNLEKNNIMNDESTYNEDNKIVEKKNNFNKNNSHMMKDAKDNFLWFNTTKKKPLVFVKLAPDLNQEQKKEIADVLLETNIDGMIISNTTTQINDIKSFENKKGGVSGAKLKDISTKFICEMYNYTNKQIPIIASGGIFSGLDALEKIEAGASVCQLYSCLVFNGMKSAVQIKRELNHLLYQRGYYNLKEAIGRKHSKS
# [5] = inhibition of PAO1 biofilm formation – strain PAO1, LB-PBS medium, absorbance 600 nm, primary screen (AID 1176); note: test concentration not given here; conditions: P. aeruginosa PAO1 growth/biofilm, A600, 12 h; higher = more signal
# [6] = growth modulation of vineyard yeast isolate – strain RM11-1a, OD600, basal, 24 h, primary screen (AID 1177);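 note: cultures grown under basal conditions with no added stressor; test concentration not given here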; conditions: S. cerevisiae RM11-1a growth, OD600, 24 h; higher = more signal, called active from +8 up or from −8 down
# [7] = growth of efflux-deficient E. coli DRC39 – strain DRC39, OD650, 24 h, E. coli filamentation inducers, primary screen (AID 1178);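 note: growth measured as culture turbidity by optical density at 650 nm; test concentration not given here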; conditions: E. coli DRC39 acrAB, higher = more signal, called active from +8 up or from −8 down
# [8] = growth of efflux-deficient E. coli DRC39 – strain DRC39, OD650, 48 h, E. coli filamentation inducers, primary screen (AID 1179);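 note: screen aims at cell division blockers that make cells filament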; conditions: E. coli DRC39 delta-acrAB growth, higher = more signal, called active from +8 up or from −8 down
# [9] = viability profiling in RPMI8226 myeloma cells – cell-based, resazurin fluorescence, basal, 24 h, PK04 Diversity Set, profiling panel (AID 1180); conditions: higher = more signal;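 note: RPMI8826 multiple myeloma cell line at 5000 cells per well; test concentration not given here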
# [10] = biological target: E3 ubiquitin-protein ligase XIAP (Homo sapiens) (UniProt P98170); assay: small molecules binding XIAP protein – biophysical, small-molecule microarray, fluorescence 635 nm, primary screen (AID 1181); conditions: higher = more signal;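 note: score merges 667 nm emission and signal to noise over triplicate slides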
# Sequence of E3 ubiquitin-protein ligase XIAP (Homo sapiens) (P98170 whole entry, looked up): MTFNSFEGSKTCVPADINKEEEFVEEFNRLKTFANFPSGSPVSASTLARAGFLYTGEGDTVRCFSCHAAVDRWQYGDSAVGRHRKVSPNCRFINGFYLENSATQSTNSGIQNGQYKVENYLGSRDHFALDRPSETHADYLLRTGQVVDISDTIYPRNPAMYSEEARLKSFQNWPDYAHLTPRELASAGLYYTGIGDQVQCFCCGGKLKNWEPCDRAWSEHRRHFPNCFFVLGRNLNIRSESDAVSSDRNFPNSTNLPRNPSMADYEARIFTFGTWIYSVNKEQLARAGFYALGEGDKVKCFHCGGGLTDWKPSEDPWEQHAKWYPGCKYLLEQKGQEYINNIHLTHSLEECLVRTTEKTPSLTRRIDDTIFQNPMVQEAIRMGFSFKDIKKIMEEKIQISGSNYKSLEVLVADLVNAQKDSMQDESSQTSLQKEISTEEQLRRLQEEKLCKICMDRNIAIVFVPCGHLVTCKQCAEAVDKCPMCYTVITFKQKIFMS
SMILES,z-score [1],z-score [2],z-score [3],composite z-score [4],z-score [5],z-score [6],z-score [7],z-score [8],z-score [9],composite z-score [10]
CC1C2C(CCCO)=CC(C3C(=O)N(C)C(=O)C23)N1Cc1cccc(OC(F)(F)F)c1 (stereo not given),-1.25,-2.02 (inactive),-0.244 (inactive),0.131 (inactive),-0.0099 (inactive),0.481 (inactive),0.224 (inactive),-0.0843 (inactive),-0.278,0.245
Cc1ccc(S[C@]2(C(=O)NCc3ccccc3)CC(=O)N(Cc3ccccc3C(F)(F)F)[C@@H]2c2ccc(CO)cc2I)cc1,0.213,-5.1 (inactive),-2.36 (inactive),-1.44 (inactive),-0.239 (inactive),-1.54 (inactive),0.506 (inactive),-0.0277 (inactive),-1.28,-0.135
C=C(COC)/C(=C/C[C@@H](OC(=O)c1ccncc1)c1ccccc1OCCO)c1cnc2ccccc2c1,-0.567,-0.0618 (inactive),0.028 (inactive),-3.66 (inactive),-0.66 (inactive),0.0519 (inactive),0.825 (inactive),0.359 (inactive),0.0353,0.166
COCCCNC(=O)[C@@]1(Cc2ccccc2I)c2ccccc2C(=O)N(Cc2ccccc2C(F)(F)F)[C@H]1c1ccc(CO)cc1,0.331,-0.088 (inactive),0.377 (inactive),0.543 (inactive),-0.963 (inactive),1.38 (inactive),0.309 (inactive),0.324 (inactive),0.426,-0.223
[N-]=[N+]=Nc1ccccc1C[C@@]1(C(=O)NCC(O)CO)N=C(c2ccc(OCCCO)cc2)O[C@@H]1c1ccccc1N=[N+]=[N-] (stereo not given in full),-2.15,-1.75 (inactive),-2.42 (inactive),0.791 (inactive),0.122 (inactive),0.629 (inactive),0.2 (inactive),-0.456 (inactive),-2.25,0.0651
COc1ccc([Si](C)(C)[C@H]2[C@H](CC(=O)N3CCC[C@H]3CO)O[C@@]3(C(=O)N(C)c4ccccc43)[C@@H]2C)cc1,-0.395,0.264 (inactive),-0.212 (inactive),-0.269 (inactive),1.32 (inactive),0.554 (inactive),0.133 (inactive),-0.0566 (inactive),-0.418,0.0473
CCCNC(=O)[C@@]1(Sc2ccc(C)cc2)CC(=O)N(Cc2cc(C(F)(F)F)cc(C(F)(F)F)c2)[C@@H]1c1ccc(CO)cc1,-0.258,-0.265 (inactive),0.905 (inactive),-0.756 (inactive),0.366 (inactive),-0.977 (inactive),0.484 (inactive),-0.0429 (inactive),0.18,-0.127
COc1c(C)cc(-c2cc3c(c(CCc4ccccc4)n2)[Si](C(C)C)(C(C)C)O[C@H]3c2ccccc2)cc1C,-0.0275,0.597 (inactive),0.135 (inactive),0.0798 (inactive),0.608 (inactive),1.42 (inactive),-0.754 (inactive),-0.744 (inactive),-3.7,-0.195
CC(C)C[C@@H]1NC(=O)[C@@H]2C[C@H](C(=O)NCCCCCNC(=O)CS)[C@H](c3ccc(O)cc3)N2C1=O,0.432,-1.44 (inactive),0.974 (inactive),-0.24 (inactive),2.91 (inactive),-1.38 (inactive),-0.692 (inactive),-0.539 (inactive),0.718,0.302
C=CCNC(=O)[C@@H]1[C@H]2C(=O)O[C@H](c3ccccc3)[C@H](c3ccccc3)N2[C@H](c2ccc(OCCO)cc2)[C@@]12C(=O)N(C(=O)OCCOC)c1ccccc12,0.0303,1.98 (inactive),-0.522 (inactive),0.659 (inactive),2.69 (inactive),3.16 (inactive),0.446 (inactive),0.282 (inactive),-0.289,0.0623
C=CCC(OC(C)=O)[C@@H]1[C@@H](N(Cc2ccc(-c3ccccc3)cc2)C(=O)Cc2ccc(OC)cc2)c2cc(OCCCO)ccc2N1C(=O)c1ccc2ccccc2c1 (stereo not given in full),-0.555,-0.562 (inactive),-0.536 (inactive),-0.804 (inactive),0.0914 (inactive),-1.21 (inactive),0.174 (inactive),-0.339 (inactive),0.186,0.202
CO[C@H]1O[C@H](CO)[C@@H](OC(=O)Nc2cccc(F)c2)[C@H](OC(=O)Nc2ccc3c(c2)OCO3)[C@@H]1OC(=O)Nc1ccc2c(c1)OCO2,-0.705,1.38 (inactive),-1 (inactive),0.368 (inactive),0.661 (inactive),1.82 (inactive),1.04 (inactive),0.761 (inactive),-0.931,0.0526
O=C1C[C@@](C(=O)NCC(F)(F)F)(c2ccc([N+](=O)[O-])cc2)[C@@H](c2ccc(CO)cc2I)N1CC12CC3CC(CC(C3)C1)C2,-4.52,-1.42 (inactive),-7.22 (inactive),-1.13 (inactive),1.11 (inactive),-0.355 (inactive),0.213 (inactive),1.29 (inactive),-6.47,-0.0287
CC1CC/C=C\[C@H]2OC34C=CCN(C(C)C)C(=O)[C@H]3N(C(C)CO)C(=O)[C@@H]4C2C(=O)O1 (stereo not given in full),0.741,0.306 (inactive),1.05 (inactive),-0.0766 (inactive),2.9 (inactive),0.477 (inactive),0.355 (inactive),0.553 (inactive),0.832,0.0345
O=C1NC(=O)C2C1C=CC(C(O)c1ccc(F)cc1)N2Nc1ccc(Cl)cc1Cl (stereo not given),-2.15,-16.3 (active),-1.28 (inactive),0.827 (inactive),1.06 (inactive),-8.86 (active),-0.2 (inactive),-1.52 (inactive),-1.79,0.285
COC(=O)[C@@]1(Cc2ccc(F)cc2)[C@H]2c3cc(C(=O)N4CCCC4)n(C[C@H](O)CO)c3C[C@H]2CN1C(=O)c1ccccc1,-0.462,0.897 (inactive),-0.765 (inactive),-0.323 (inactive),0.812 (inactive),-0.108 (inactive),-0.645 (inactive),-0.0414 (inactive),-0.797,0.0811
COc1ccc(C(O)C2C=CC3C(=O)N(C)C(=O)C3N2Nc2ccccc2)cc1 (stereo not given),-1.73,-3.09 (inactive),-0.956 (inactive),-0.685 (inactive),1.33 (inactive),-0.119 (inactive),-0.386 (inactive),-0.605 (inactive),-1.08,0.032
COC(=O)C1(CC(C)C)C=C2C(=C(C)C(=O)C2C)CN1 (stereo not given),-1.23,1.84 (inactive),-1.78 (inactive),-1.11 (inactive),0.715 (inactive),0.386 (inactive),-0.43 (inactive),-0.078 (inactive),-1.8,0.0408
CN1C(=O)C2CC=C(C3=CCO[C@@H]3[C@H]3CCCN3S(=O)(=O)c3ccccc3[N+](=O)[O-])CC2C1=O (stereo not given in full),0.277,0.175 (inactive),-0.354 (inactive),-0.912 (inactive),0.425 (inactive),0.0123 (inactive),0.527 (inactive),0.189 (inactive),0.0213,-0.187
C=C[C@@H](CO)NS(=O)(=O)c1ccc(Br)cc1,1.4,-2.03 (inactive),1.16 (inactive),-1.37 (inactive),0.193 (inactive),-2.19 (inactive),1.43 (inactive),1.16 (inactive),0.867,-0.215
C[C@@]1([C@@H](NS(=O)(=O)c2cccc3cccnc23)c2ccc(-c3ccccc3)cc2)C[C@H]1C1CCCCC1,-0.901,0.944 (inactive),-2.58 (inactive),-0.554 (inactive),-0.0982 (inactive),0.368 (inactive),-0.893 (inactive),-0.882 (inactive),-0.678,0.553
O=C1OC[C@@H](c2ccccc2)n2cc(/C=C/c3ccccc3)cc21,-0.295,-2.5 (inactive),0.539 (inactive),-2.31 (inactive),-0.353 (inactive),0.561 (inactive),-0.0891 (inactive),-0.733 (inactive),-0.302,-0.286
CC(C)c1ccc(NN2C(C(O)C(C)c3ccccc3)C=CC3C(=O)N(c4ccccc4)C(=O)C32)cc1 (stereo not given),-1.72,0.0145 (inactive),-1.23 (inactive),-0.259 (inactive),1.22 (inactive),0.208 (inactive),-0.828 (inactive),-0.764 (inactive),-1.2,0.155
C=CC[C@]1(C(=O)NCC(O)CO)N=C(c2ccc(OCCCO)cc2)O[C@H]1c1ccccc1CN=[N+]=[N-] (stereo not given in full),-0.766,-0.432 (inactive),-1.51 (inactive),-0.0887 (inactive),1.27 (inactive),0.244 (inactive),-0.363 (inactive),0.196 (inactive),-0.566,-0.0136
COCCCNC(=O)[C@@]1(Cc2ccccc2I)c2ccccc2C(=O)N(C2CCCCC2)[C@H]1c1ccc(CO)cc1,1.12,-0.6 (inactive),0.28 (inactive),0.154 (inactive),1.13 (inactive),-0.244 (inactive),0.319 (inactive),0.26 (inactive),0.448,-0.0343
COCCOC(=O)N1C(=O)[C@@]2(c3cc(C#CC4=CCCCC4)ccc31)[C@H](c1ccc(O)cc1)N1[C@H](c3ccccc3)[C@H](c3ccccc3)OC(=O)[C@H]1[C@@H]2C(=O)N1CCc2cc(OC)c(OC)cc2C1,0.291,0.0658 (inactive),-0.671 (inactive),-0.0425 (inactive),0.902 (inactive),0.432 (inactive),-0.184 (inactive),-0.119 (inactive),-0.161,-0.0434
